Assay outcomes as filed in PubChem.
3CLpro inhibitor – SARS-CoV 3CLpro protease inhibition. recombinant SARS-CoV 3CLpro, quenched FRET peptide cleavage. inhibition, % at 6 µM. 290,000 tested, 0.14% active. P0C6X7; in the data active = inhibition above about 12%
BJeLR lethal – BJeLR cell viability loss | 300,000 tested, 0.17% active | inhibition, % (no concentration beside the values) | AID 1554 | BJeLR (HRASV12) viability, CellTiter-Glo ATP luminescence, 48 h; in the data active = inhibition above about 50%; inconclusive = no clear call, values can overlap the other calls
RecA splice inh – blocks M. tuberculosis RecA intein splicing | inhibition, % (concentration not given with the values) | 290,000 tested, 0.75% active | cell-free RecA intein splicing, fluorescence | AID 2221; in the data active = inhibition above about 30%; inconclusive = no clear call, values can overlap the other calls
Target sequence (P9WHJ3 whole entry, looked up, canonical isoform): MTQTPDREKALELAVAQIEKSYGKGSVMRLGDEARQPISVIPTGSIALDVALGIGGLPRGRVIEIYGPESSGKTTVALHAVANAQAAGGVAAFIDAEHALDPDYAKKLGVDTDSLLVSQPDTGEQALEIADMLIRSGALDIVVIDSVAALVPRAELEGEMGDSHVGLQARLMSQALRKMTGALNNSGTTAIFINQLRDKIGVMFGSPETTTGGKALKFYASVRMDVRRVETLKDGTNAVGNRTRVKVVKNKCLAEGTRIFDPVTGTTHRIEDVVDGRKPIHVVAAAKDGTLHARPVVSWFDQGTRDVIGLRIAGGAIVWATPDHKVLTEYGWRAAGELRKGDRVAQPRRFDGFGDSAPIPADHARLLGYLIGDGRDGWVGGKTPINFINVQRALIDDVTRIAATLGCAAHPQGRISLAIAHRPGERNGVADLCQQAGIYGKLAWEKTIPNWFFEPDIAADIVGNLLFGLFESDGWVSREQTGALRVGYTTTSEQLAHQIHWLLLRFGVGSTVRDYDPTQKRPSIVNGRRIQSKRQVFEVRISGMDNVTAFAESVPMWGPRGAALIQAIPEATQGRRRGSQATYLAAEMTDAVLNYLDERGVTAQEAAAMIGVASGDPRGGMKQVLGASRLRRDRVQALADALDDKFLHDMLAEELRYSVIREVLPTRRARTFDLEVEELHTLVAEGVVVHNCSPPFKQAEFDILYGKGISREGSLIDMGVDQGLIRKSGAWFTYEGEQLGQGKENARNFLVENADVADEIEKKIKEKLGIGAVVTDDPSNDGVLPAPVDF
PrPC surface inh – inhibitors of human cell surface prion protein PrPC; P04156; TR-FRET read-out; inhibition, % at 13.8 µM; 370,000 tested, 0.43% active; in the data active = inhibition above about 24%
Mtb hypoxia inh – Mtb hypoxia fluorescent reporter inhibition; M. tuberculosis hypoxia-regulated fluorescent reporter, fluorescence; fluorescence inhibition, % (test concentration not listed); 300,000 tested, 0.1% active; AID 1159583; in the data active = fluorescence inhibition mostly above about 23%, no sharp cut-off; inactive = mostly below about 17%
PrP UTR inh – inhibition of PrP 5' UTR reporter expression. cell-based PrP 5' UTR mRNA reporter, plate reader. inhibition, % (no concentration beside the values). 340,000 tested, 0.35% active. AID 488862; in the data active = inhibition above about 52%
GFP chromo cs – counter-screen: blocks GFP chromophore formation. 2,100 tested, 83% active. cell-free GFP chromophore formation, fluorescence. EC50, µM. shares compounds with RecA splice inh; call rule not given here
Large screens that a line does not name were inactive (follow-up assays come after a bar, where shown). Rows were chosen to be rich in hits. Some 1.4% of all compounds tested hit in one or more screens of this group.

CC1CCCN(C2=C(Cl)C(=O)N(c3cccc(Cl)c3)C2=O)C1 (stereo not given)	RecA splice inh 70.1 | GFP chromo cs 8.71
C/C(C=NNC(=O)c1cc(C)oc1C)=C/c1ccccc1	none (no result: 3CLpro inhibitor, BJeLR lethal, RecA splice inh, PrPC surface inh, PrP UTR inh)
COC(=O)c1ccc(-c2ccc(C(c3c(C)[nH][nH]c3=O)c3c(C)[nH][nH]c3=O)o2)cc1	RecA splice inh 94.7 | GFP chromo cs 0.645
CCCNC1=C(N(C(C)=O)c2cccc(F)c2)C(=O)c2ccccc2C1=O	RecA splice inh 63.1 | GFP chromo cs 14.5
CC(=O)N(C1=C(N2CCOCC2)C(=O)c2ccccc2C1=O)c1ccc(C(=O)O)cc1	RecA splice inh 61.4 | GFP chromo cs 19.8
CCOc1ccc(N=Nc2c(N)[nH][nH]c2=O)cc1	RecA splice inh 53.9 | GFP chromo cs 17.8
COC(=O)c1ccc(C(=O)N(Cc2ccccc2)c2ccccc2)cc1	none
O=C(CC(=O)NC1CCCCC1)NN=Cc1ccc(Cl)cc1	none (no result: 3CLpro inhibitor, BJeLR lethal, RecA splice inh, PrPC surface inh, PrP UTR inh)
CC(C)CNC(=O)CC(=O)NN=Cc1cccs1	none (no result: 3CLpro inhibitor, BJeLR lethal, RecA splice inh, PrPC surface inh, PrP UTR inh)
Cc1cc(C)c(C(CC(=O)c2cccs2)C(C#N)C#N)c(C)c1 (stereo not given)	RecA splice inh 83.4 | GFP chromo cs 8.59
CS(=O)(=O)N1CCC(Oc2ccccc2C(=O)N2CCCCC2CO)CC1 (stereo not given)	RecA splice inh 48.5 | GFP chromo cs inactive
COc1ccc(C2NC(=O)NC3=C2CCc2ccccc23)cc1 (stereo not given)	RecA splice inh 46.6 (no result: PrPC surface inh, Mtb hypoxia inh) | GFP chromo cs 32.7
COc1ccccc1Nc1cc2cc(Br)ccc2c(=O)[nH]1	RecA splice inh 46.8 (no result: 3CLpro inhibitor) | GFP chromo cs 7.77
Cc1ccc(CNC(=O)c2ccc(S(=O)(=O)N3CCCC3)cc2)cc1	none (no result: 3CLpro inhibitor, BJeLR lethal, RecA splice inh, Mtb hypoxia inh, PrP UTR inh)
COc1cc(C=NNC(=O)c2ccc([N+](=O)[O-])cc2Cl)cc(Br)c1O	none (no result: 3CLpro inhibitor, BJeLR lethal, RecA splice inh, PrPC surface inh, PrP UTR inh)
O=C(Nc1ccccc1C(=O)Nc1ccc2c(c1)OCO2)c1ccco1	none
CC(Oc1ccc(F)cc1)C(=O)Oc1ccc(N(C)S(=O)(=O)c2ccccc2)cc1 (stereo not given)	RecA splice inh 38.6 (no result: 3CLpro inhibitor) | GFP chromo cs inactive
NS(=O)(=O)c1ccc(N=Cc2c(O)c3ccccc3oc2=O)cc1	RecA splice inh 36.6 (no result: Mtb hypoxia inh) | GFP chromo cs inactive
CCCC(O)=C1C(=O)CCCC1=NCCCCCC(=O)O	none (no result: 3CLpro inhibitor, BJeLR lethal, RecA splice inh, PrPC surface inh, PrP UTR inh)
COc1ccccc1Nc1nnc(C)c(=O)[nH]1	none
COc1ccc(OC)c(C2C(C#N)=C(N)Oc3c2c(C)nn3-c2cccc(Cl)c2)c1 (stereo not given)	RecA splice inh 37.4 | GFP chromo cs 37.8
Oc1ccc(N=Cc2ccc(O)c(O)c2)cc1	RecA splice inh 85.7 (no result: PrPC surface inh) | GFP chromo cs 24.3
O=C1c2ccccc2C(=O)c2c1ncn2-c1ccccc1	RecA splice inh 36.9 | GFP chromo cs inactive
O=c1[nH]c(Nc2ccccc2)cc2ccccc12	RecA splice inh 63.6 (no result: Mtb hypoxia inh) | GFP chromo cs inconclusive
CSc1nc(-c2ccc(Cl)cc2)nn1C(=O)c1ccco1	RecA splice inh 38 | GFP chromo cs inactive
CC(=O)ON=C(c1nonc1N)N1CCN(c2ccc([N+](=O)[O-])cc2Cl)CC1	none (no result: 3CLpro inhibitor, BJeLR lethal, RecA splice inh, PrPC surface inh, PrP UTR inh)
CCOc1ccccc1N1CCN(C(=O)c2ccc(-c3ccc(OC(C)=O)cc3)cc2)CC1	RecA splice inh 31.2 | GFP chromo cs inactive
CN1C(=O)C(O)(CC(=O)C=CC=Cc2ccccc2)c2ccccc21 (stereo not given)	none (no result: 3CLpro inhibitor, BJeLR lethal, RecA splice inh, PrPC surface inh, PrP UTR inh)
CSc1nnc(NC(=O)C23CC4CC(CC(C4)C2)C3)s1	none | GFP chromo cs inactive
Cc1[nH][nH]c(=O)c1C(c1ccc(-c2ccc(Cl)cc2Cl)o1)c1c(C)[nH][nH]c1=O	none (no result: BJeLR lethal, RecA splice inh, PrPC surface inh, Mtb hypoxia inh, PrP UTR inh)
COc1ccc2[nH]c3c(Cl)ncnc3c2c1	RecA splice inh 76.2 | GFP chromo cs inactive
N#Cc1cccc(C(c2nnnn2C2CCCC2)N2CCC(Cc3ccccc3)CC2)c1 (stereo not given)	none (no result: Mtb hypoxia inh)
Oc1c(C(c2ccccn2)N2CCCCC2)cc(Cl)c2cccnc12 (stereo not given)	none
Cc1onc(-c2ccccc2)c1C(=O)n1nnc2ccccc21	RecA splice inh 30.7 | GFP chromo cs 35.4
COc1cccc(CN2CCN(Cc3ccc(C#CC(C)(C)O)s3)CC2CCO)c1 (stereo not given)	RecA splice inh 77.1 | GFP chromo cs inactive
CC1CN(C(C)CO)C(=O)c2cc(NC(=O)Nc3ccc(F)cc3)ccc2OC1CN(C)Cc1ccc(Oc2ccccc2)cc1 (stereo not given)	none (no result: 3CLpro inhibitor, BJeLR lethal, RecA splice inh, PrPC surface inh, PrP UTR inh)
Cc1ccc(-c2[nH]nc3c2C(C)C(C#N)=C(N)O3)cc1 (stereo not given)	RecA splice inh 88.2 | GFP chromo cs 0.496
O=C1CCN(Cc2ccc(Br)cc2)CCN1C(CO)Cc1ccccc1 (stereo not given)	none (no result: 3CLpro inhibitor, BJeLR lethal, RecA splice inh, PrPC surface inh, PrP UTR inh)
CC(CC(=O)Nc1ccccc1C)=NNC(=O)Cc1csc(N)n1	none (no result: 3CLpro inhibitor, BJeLR lethal, RecA splice inh, PrPC surface inh, PrP UTR inh)
CC(=O)Oc1c(/C=C(\C#N)C(N)=O)[nH]c2ccccc12	RecA splice inh 74.4 | GFP chromo cs 0.0544
COc1ccc(CNc2ccc3cn[nH]c3c2)c(OC)c1OC	RecA splice inh 45.6 | GFP chromo cs 1.22
Cc1ccccc1C(=O)NNC(=S)NC(=O)COc1ccccc1	RecA splice inh 40 | GFP chromo cs 31
CC(C)NC(=S)NC(c1ccccc1)(c1ccccc1)c1ccccc1	RecA splice inh 31.6 (no result: Mtb hypoxia inh) | GFP chromo cs inactive
O=C(Cc1cccc2ccccc12)NN=Cc1ccc(O)c([N+](=O)[O-])c1	none (no result: 3CLpro inhibitor, BJeLR lethal, RecA splice inh, PrPC surface inh, PrP UTR inh)
CCOC(=O)c1c(NC(C)=O)sc2c1CCC(C=NCCCN(CC)CC)=C2Sc1ccccc1	RecA splice inh 60.9 (no result: PrPC surface inh, Mtb hypoxia inh) | GFP chromo cs 0.372
O=C1CSC(=NN=Cc2ccccc2Cl)N1CC1CC1	none (no result: 3CLpro inhibitor, BJeLR lethal, RecA splice inh, PrPC surface inh, PrP UTR inh)
CC(C)c1ccc(N=Cc2c(O)c3ccccc3oc2=O)cc1	none
CC(C)(C)c1cnnn1-c1ccc(C=O)cc1	none
COc1ccc(C2NC(c3ccc(OC)cc3OC)C(C)C(=O)C2C)c(OC)c1 (stereo not given)	RecA splice inh 51.2 | GFP chromo cs inactive
CC(=NNC(=S)Nc1c(C)cccc1C)c1ccc(O)cc1	none (no result: 3CLpro inhibitor, BJeLR lethal, RecA splice inh, PrPC surface inh, PrP UTR inh)
NC(=S)NN=Cc1c2ccccc2cc2ccccc12	none (no result: 3CLpro inhibitor, BJeLR lethal, RecA splice inh, PrPC surface inh, PrP UTR inh)
CC(=NNC(=O)c1ccc2c(c1)OCO2)c1ccc2c(c1)OCO2	none (no result: 3CLpro inhibitor, BJeLR lethal, RecA splice inh, PrPC surface inh, PrP UTR inh)
CCc1[nH]nc2c1C(c1ccncc1)C(C#N)=C(N)O2 (stereo not given)	none
N#C/C(=C\c1c[nH]c2ccccc12)C(N)=O	none
O=C(CN1C(=O)NC2NC(=O)NC21)NN=Cc1ccccc1F (stereo not given)	none (no result: 3CLpro inhibitor, BJeLR lethal, RecA splice inh, PrPC surface inh, PrP UTR inh)
COc1cc2c(cc1OC)C1(Nc3c-2c(Cc2ccccc2)nn3-c2ccccc2)C(=O)Nc2ccccc21 (stereo not given)	RecA splice inh 35 | GFP chromo cs inactive
COc1cc(/C=N/NC(=O)CC2(C)OCCCO2)ccc1OCc1ccccc1	RecA splice inh 39.4 (no result: Mtb hypoxia inh) | GFP chromo cs 3.11
